Assay results reported in PubChem BioAssay.
The source made the active and inactive calls.

Assays:
[1] = E. coli DRC41 culture turbidity changes, primary screen, E. coli filamentation inducer project, strain DRC41, OD650, 48 h (AID 1152);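 also: E. coli MC1000 strain DRC41 lacking acrAB efflux pump and sulA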; conditions: E. coli DRC41 (acrAB sulA), higher = more signal, called active from +8 up or from −8 down
[2] = small-molecule binders of probe aLefty1, primary screen, biochemical, small-molecule microarray, 635/667 nm fluorescence (AID 1153); conditions: higher = more signal;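 also: score merges spot fluorescence with signal-to-noise ratio from the scanned slide images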
[3] = PSAC antagonists in infected red cells, primary screen, cell-based, P. falciparum Indochina, OD700, 1 h (AID 1154); conditions: P. falciparum Indochina infected RBC osmotic lysis, higher = more signal, called active from +8 up or from −8 down
[4] = PSAC antagonists in infected red cells, primary screen, cell-based, P. falciparum Indochina, OD700, 2 h (AID 1155);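 also: lysis reports solute entry through the parasite surface anion channel PSAC; channel blockers reduce lysis of infected cells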; conditions: P. falciparum Indochina infected erythrocytes, osmotic lysis OD700; higher = more signal, called active from +8 up or from −8 down
[5] = osmotic lysis modulators in infected erythrocytes, primary screen, PSAC antagonist project, cell-based, P. falciparum Indochina, OD700, 3 h (AID 1156); conditions: higher = more signal, called active from +8 up or from −8 down
[6] = PSAC antagonists in infected red cells, primary screen, cell-based, P. falciparum Indochina, OD700, 18 h (AID 1157); conditions: P. falciparum Indochina infected erythrocytes, osmotic lysis OD700, 18 h; higher = more signal, called active from +8 up or from −8 down
[7] = modulators of S6 phosphorylation in cells, primary screen, cell-based, A549, cytoblot, luminescence, serum-stimulated (AID 1158); conditions: A549 phospho-S6 cytoblot, 5 h, higher = more signal;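 also: serum-stimulated A549 lung adenocarcinoma cells; signal is phosphorylated S6 detected by cytoblot immunostaining with HRP secondary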
[8] = target: NADPH oxidase 2 (Homo sapiens) (UniProt P04839); assay: NOX2-dependent H2O2 signal modulators, primary screen, NOX inhibitor project, cell-based, HEK293-NOX2, PMA-stimulated, Amplex Red fluorescence (AID 1159); conditions: 45 min, higher = more signal, called active from +8 up or from −8 down; also: test concentration not given here
[9] = target: NADPH oxidase 4 (Homo sapiens) (UniProt Q9NPH5); assay: NOX4-dependent H2O2 signal modulators, primary screen, NOX inhibitor project, cell-based, HEK293-NOX4, tetracycline-induced, Amplex Red fluorescence (AID 1160); conditions: 45 min, higher = more signal, called active from +8 up or from −8 down
[10] = target: NADPH oxidase 5 (Homo sapiens) (UniProt Q96PH1); assay: NOX5-dependent H2O2 signal modulators, primary screen, NOX inhibitor project, cell-based, HEK293-NOX5, Amplex Red fluorescence (AID 1161); conditions: HEK293-NOX5, ionomycin, 45 min, higher = more signal
[11] = A549 cell viability effects, profiling panel, calcein-AM fluorescence, 48 h, basal (AID 1162); conditions: higher = more signal; also: test concentration not given here
[12] = adipocyte viability effects, profiling panel, cell-based, 3T3-L1 adipocytes, calcein-AM fluorescence, 48 h, basal (AID 1163); conditions: 3T3-L1 adipocytes viability, higher = more signal; also: test concentration not given here
[13] = HepG2 cell viability effects, profiling panel, calcein-AM fluorescence, 48 h, basal (AID 1164); conditions: higher = more signal; also: test concentration not given here
[14] = MM1S cell viability effects, profiling panel, calcein-AM fluorescence, 48 h, basal (AID 1165); conditions: higher = more signal;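 also: viability of MM1S multiple myeloma cells under basal unstimulated conditions; test concentration not given here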
[15] = basal RPMI8226 viability, no added stimulus, profiling panel, cell-based, calcein-AM fluorescence, 48 h, PK04 Diversity Set (AID 1166); conditions: RPMI8226 myeloma viability, higher = more signal;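 also: cells grown under basal conditions without added stimulus; test concentration not given here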
[16] = basal HepG2 mitochondrial membrane potential changes, profiling panel, cell-based, JC-1 fluorescence, 24 h, 100 nL compound (AID 1167); conditions: higher = more signal; also: test concentration not given here
[17] = basal 3T3-L1 adipocyte mitochondrial potential changes, profiling panel, cell-based, JC-1 fluorescence, 3T3-L1 adipocytes, 24 h, 100 nL compound (AID 1168); conditions: JC-1 mitochondrial fluorescence, higher = more signal, called active from +8 up or from −8 down; also: test concentration not given here
[18] = basal RPMI8226 mitochondrial membrane potential changes, profiling panel, cell-based, JC-1 fluorescence, 24 h, 100 nL compound (AID 1169); conditions: RPMI8226 myeloma, JC-1 mitochondrial potential fluorescence, higher = more signal; also: test concentration not given here
[19] = basal MM1S mitochondrial membrane potential changes, profiling panel, cell-based, JC-1 fluorescence, 24 h, 100 nL compound (AID 1170); conditions: higher = more signal; also: test concentration not given here
[20] = A549 lung cancer cell viability effects, profiling panel, resazurin fluorescence, 24 h, PK04 Diversity Set (AID 1171); conditions: higher = more signal, called active from +8 up or from −8 down; also: test concentration not given here

Sequence of NADPH oxidase 4 (Homo sapiens) (Q9NPH5 whole entry, looked up): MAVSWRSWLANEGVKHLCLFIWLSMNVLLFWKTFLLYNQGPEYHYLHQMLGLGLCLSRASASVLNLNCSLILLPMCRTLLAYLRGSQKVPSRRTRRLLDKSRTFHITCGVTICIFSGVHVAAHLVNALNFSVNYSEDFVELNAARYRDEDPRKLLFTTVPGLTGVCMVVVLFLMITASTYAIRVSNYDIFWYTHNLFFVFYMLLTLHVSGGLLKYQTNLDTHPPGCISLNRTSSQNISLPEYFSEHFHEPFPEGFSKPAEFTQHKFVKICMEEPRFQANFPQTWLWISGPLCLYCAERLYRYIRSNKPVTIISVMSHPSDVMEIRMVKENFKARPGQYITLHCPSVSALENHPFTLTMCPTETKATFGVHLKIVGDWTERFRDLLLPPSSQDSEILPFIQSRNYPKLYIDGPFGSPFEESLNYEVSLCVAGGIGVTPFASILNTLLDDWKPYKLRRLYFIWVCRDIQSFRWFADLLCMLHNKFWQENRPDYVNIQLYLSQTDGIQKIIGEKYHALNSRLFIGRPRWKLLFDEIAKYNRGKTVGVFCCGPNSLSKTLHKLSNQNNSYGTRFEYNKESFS
Sequence of NADPH oxidase 2 (Homo sapiens) (P04839 whole entry, looked up): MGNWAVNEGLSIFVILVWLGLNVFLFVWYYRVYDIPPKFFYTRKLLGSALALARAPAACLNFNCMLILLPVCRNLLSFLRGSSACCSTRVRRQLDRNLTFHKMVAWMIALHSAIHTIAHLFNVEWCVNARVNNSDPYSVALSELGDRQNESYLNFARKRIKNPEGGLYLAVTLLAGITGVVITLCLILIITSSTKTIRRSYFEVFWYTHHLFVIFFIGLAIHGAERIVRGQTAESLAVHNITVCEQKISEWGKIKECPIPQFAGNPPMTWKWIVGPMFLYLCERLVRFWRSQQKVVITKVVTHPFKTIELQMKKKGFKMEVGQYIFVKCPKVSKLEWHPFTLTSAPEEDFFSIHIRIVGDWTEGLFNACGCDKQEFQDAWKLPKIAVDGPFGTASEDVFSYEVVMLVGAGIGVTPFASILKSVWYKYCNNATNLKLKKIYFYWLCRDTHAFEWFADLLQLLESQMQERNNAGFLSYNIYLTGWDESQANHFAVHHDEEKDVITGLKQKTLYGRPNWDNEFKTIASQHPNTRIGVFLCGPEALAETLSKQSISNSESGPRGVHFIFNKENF
Sequence of NADPH oxidase 5 (Homo sapiens) (Q96PH1 whole entry, looked up): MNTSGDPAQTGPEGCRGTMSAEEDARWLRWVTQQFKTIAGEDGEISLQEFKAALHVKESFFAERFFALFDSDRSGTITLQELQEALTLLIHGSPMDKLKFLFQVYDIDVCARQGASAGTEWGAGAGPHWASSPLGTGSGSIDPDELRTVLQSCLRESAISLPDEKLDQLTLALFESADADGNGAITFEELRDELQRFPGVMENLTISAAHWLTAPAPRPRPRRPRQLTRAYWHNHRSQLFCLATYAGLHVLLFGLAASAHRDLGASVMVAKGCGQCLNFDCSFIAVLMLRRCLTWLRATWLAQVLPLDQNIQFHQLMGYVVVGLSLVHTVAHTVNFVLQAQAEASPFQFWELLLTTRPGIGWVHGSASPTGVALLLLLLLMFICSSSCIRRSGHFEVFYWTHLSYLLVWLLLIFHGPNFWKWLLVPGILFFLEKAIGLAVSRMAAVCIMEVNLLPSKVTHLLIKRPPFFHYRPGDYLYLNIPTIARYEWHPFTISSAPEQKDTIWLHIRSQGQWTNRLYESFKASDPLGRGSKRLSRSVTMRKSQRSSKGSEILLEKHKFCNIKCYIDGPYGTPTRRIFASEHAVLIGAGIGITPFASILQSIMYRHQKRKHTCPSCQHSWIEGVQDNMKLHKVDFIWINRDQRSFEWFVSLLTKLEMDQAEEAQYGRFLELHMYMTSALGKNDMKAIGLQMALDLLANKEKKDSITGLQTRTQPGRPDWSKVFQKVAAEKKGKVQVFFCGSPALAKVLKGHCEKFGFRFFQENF

Row | Structure (SMILES) | z-score [1] | composite z-score [2] | z-score [3] | z-score [4] | z-score [5] | z-score [6] | z-score [7] | z-score [8] | z-score [9] | z-score [10] | z-score [11] | z-score [12] | z-score [13] | z-score [14] | z-score [15] | z-score [16] | z-score [17] | z-score [18] | z-score [19] | z-score [20]
1 | C=CCN1Cc2ccccc2C[C@@]2(N=C(c3ccc(OCCCO)cc3)O[C@H]2c2ccccc2)C1=O | 0.404 (inactive) | 0.57 | 28.1 (active) | 23.6 (active) | 2.55 (inactive) | 5.74 (inactive) | 0.624 | -5.76 (inactive) | -0.323 (inactive) | -3.72 | -1.46 | 0.906 | -1.05 | -3.52 | -3.95 | 0.166 | 1.4 (inactive) | -1.03 | -2.48 | -3.12 (inactive)
2 | O=C(CS)NCCCCCCNC(=O)[C@@H]1C[C@@H]2C(=O)N3CCC[C@H]3C(=O)N2[C@@H]1c1cccc(OCCO)c1 | 1.89 (inactive) | 0.113 | 2.94 (inactive) | -0.677 (inactive) | 1.94 (inactive) | -1.78 (inactive) | 2.09 | 1.17 (inactive) | 0.87 (inactive) | 0.222 | 2.14 | 0.426 | 1.02 | 0.0848 | 0.449 | -0.151 | 0.193 (inactive) | 0.0158 | 0.111 | -0.659 (inactive)
3 | COc1c(C)cc(-c2cc3c(c(-c4ccccc4)n2)[Si](C(C)C)(C(C)C)OC3)cc1C | 0.118 (inactive) | -0.0287 | 1.54 (inactive) | 0.494 (inactive) | 0.392 (inactive) | 0.506 (inactive) | 0.768 | 0.956 (inactive) | 0.103 (inactive) | 0.829 | 0.33 | -0.182 | -0.43 | -1.51 | -0.515 | -0.759 | -0.00733 (inactive) | 0.00523 | 0.486 | 0.51 (inactive)
4 | CCCC[C@@H]1C[C@H]1[C@@H](NC(=O)c1ccccc1)c1ccc(Cl)cc1 | -2.41 (inactive) | 0.233 | 1.72 (inactive) | 0.589 (inactive) | -0.573 (inactive) | 0.839 (inactive) | -0.584 | -0.093 (inactive) | -0.505 (inactive) | 1.86 | -1.35 | -0.847 | -1.17 | -1.23 | -1.45 | 0.229 | -1.6 (inactive) | -0.852 | -1.19 | 2.09 (inactive)
5 | [N-]=[N+]=Nc1ccccc1C[C@]1(C(=O)NCc2ccccc2)N=C(c2ccc(OCCCO)cc2)O[C@H]1c1ccccc1 | 0.383 (inactive) | 0.394 | 17.6 (active) | 3.08 (inactive) | 1.14 (inactive) | 0.786 (inactive) | -0.16 | -0.172 (inactive) | 1.45 (inactive) | 1.03 | -1.66 | -0.651 | -1.14 | -2.41 | -2.86 | 1.88 | -0.095 (inactive) | -1.13 | -1.73 | -0.395 (inactive)
6 | Cc1ccc(C(C)CC(O)C2C=CC3C(=O)N(c4ccccc4)C(=O)C3N2Nc2ccc(C(C)C)cc2)o1 (stereo not given) | -1.84 (inactive) | 0.629 | 1.45 (inactive) | 0.871 (inactive) | 0.948 (inactive) | 0.631 (inactive) | -1.31 | -0.831 (inactive) | -2.34 (inactive) | -3.53 | -1.12 | -0.279 | 0.137 | -1.41 | -1.19 | -2.29 | -1.44 (inactive) | -0.778 | 0.772 | -0.634 (inactive)
7 | O=C1O[C@@H](c2ccccc2)[C@@H](c2ccccc2)N2[C@@H](c3ccccc3OCCO)[C@]3(C(=O)Nc4ccc(C#CCCO)cc43)[C@@H](C(=O)Nc3nc4ccccc4s3)[C@H]12 | 1.4 (inactive) | 0.13 | 2.06 (inactive) | 3.56 (inactive) | 1.59 (inactive) | 1.72 (inactive) | 0.206 | 1.3 (inactive) | 0.352 (inactive) | 1.23 | 1.02 | 0.0714 | 0.702 | -0.264 | -1.55 | -2.29 | 0.856 (inactive) | -1.13 | -1.33 | 0.2 (inactive)
8 | C=C[C@@H](COC(C)=O)NS(=O)(=O)c1ccc(Br)cc1 | 0.032 (inactive) | -0.0464 | -0.0045 (inactive) | -0.446 (inactive) | -0.123 (inactive) | 0.0804 (inactive) | -0.0771 | -0.34 (inactive) | -0.487 (inactive) | -0.833 | 0.0976 | -0.342 | 1.04 | -2.08 | -1.74 | -0.742 | -0.195 (inactive) | -0.0875 | -0.259 | -1.82 (inactive)
